Consider eleven molecules from PubChem BioAssay (NCATS).

Where “and” joins values, the source holds several entries; their conditions need not be identical. Equal entries are not always repeated. Records with an inconclusive call do not appear. Calls of active or inactive are those of the source. Unless noted, calls follow the shape of the dose curve; as a rule, active = well fitted curve in the direction sought with a large enough effect; inconclusive = small, poorly fitted or top-dose-only effect, or another doubt; inactive = no such curve, though single readings can be large; an effect the other way counts as inactive or inconclusive.

Assay [1] has as its target Ubiquitin carboxyl-terminal hydrolase 1 (Homo sapiens) (UniProt O94782). Briefly: Inhibitors of USP1/UAF1: Pilot qHTS (AID 504865).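 Also: rhodamine fluorescence freed from ubiquitin-rhodamine substrate followed over time; top concentration of the series differs between compounds; % is scaled to controls: 0 for no effect and ±100 for the full control effect; nearly all actives have a fitted effect of over 35% in size.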 In short, it runs like this:
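USP1/UAF1 complex at 1 nM preincubated 15 min at room temperature with compound, then Ub-Rho substrate added at 150 nM final. Fluorescence (480/540 nm) read kinetically in 50 mM HEPES pH 7.8, 0.5 mM EDTA, 1 mM TCEP, 0.1 mg/ml BSA, 0.01% Tween-20.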
A general note: Quantitative high-throughput screening tests each substance at several concentrations.

Assay [2] in a line: qHTS for Inhibitors of ATXN expression: Validation of Cytotoxic Assay (AID 588349). Also: % is scaled to controls: 0 for no effect and ±100 for the full control effect. In short, it runs like this: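 HEK293 cells treated with titrated compound for 72 hr at 37 degrees C; viability read as intracellular ATP by CellTiter Glo luminescence.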
Assay [3] has as its target Estrogen receptor (Homo sapiens) (UniProt P03372). In words: qHTS assay for small molecule antagonists of estrogen receptor alpha signaling (AID 588513; active = well fitted curve in the direction sought with a large enough effect in the signal ratio, with a control signal flat, not every such curve was filed as active; the % refers to the signal ratio; also: % is scaled to controls: 0 for no effect and ±100 for the full control effect). The essentials: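 ER-alpha-UAS-bla GripTite HEK 293 cells in 2% charcoal/dextran-treated FBS medium; compounds titrated (1:2, duplicate), then stimulated with 0.5 nM 17-beta-estradiol for 18 h at 37C. CCF4 beta-lactamase fluorescence; Hill-fit IC50 and efficacy.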

Assay [4] shares this target. Briefly: qHTS assay for small molecule agonists of estrogen receptor alpha signaling (AID 588514; calls by dose curve;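 also: 0% = vehicle only and 100% = reference agonist; nearly all actives have a fitted effect of over 70% in size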). In short, it runs like this: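 ER-alpha-UAS-bla GripTite HEK293 cells, 5000/well in 2% charcoal/dextran-stripped FBS medium, treated with compound titrations 18 h at 37 C. CCF4 beta-lactamase read by fluorescence after 2 h RT; normalised to 20 nM 17-beta-estradiol (100%) and DMSO (0%), Hill fit for EC50 and efficacy.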

Assay [5] in a line: qHTS assay for small molecule antagonists of peroxisome proliferator-activated receptor delta signaling (AID 588535; active = well fitted inhibition curve with a large enough effect in the signal ratio, with a control signal flat, not every such curve was filed as active; the % refers to the signal ratio;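 as to max response: cells co-treated with a PPAR-delta agonist as stimulator during compound exposure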). The following applies: HEK293T PPARd-UAS-bla, beta-lactamase FRET ratio, 18 h; 460 nm channel. The essentials: (§1)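 Reporter: UAS-bla under PPAR-delta response element, HEK293T host. Medium: 2% charcoal/dextran FBS. Dosing: titration, 18 hrs, 37 C. Detection: CCF4, 2 hrs RT, 405 ex/460 and 530 em.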

The target of assay [6] is Peroxisome proliferator-activated receptor delta (Homo sapiens) (UniProt Q03181). The description is as above. In short, it runs like this: as §1
The target of assay [7] is Peroxisome proliferator-activated receptor gamma (Homo sapiens) (UniProt P37231). In words: qHTS assay for small molecule agonists of peroxisome proliferator-activated receptor gamma signaling (AID 588536; active = well fitted curve in the direction sought with a large enough effect in the signal ratio, with a control signal flat, not every such curve was filed as active; the % refers to the signal ratio;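 also: 0% = DMSO basal wells and 100% = rosiglitazone at 2 µM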). In short, it runs like this: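 HEK293 UAS-bla reporter line, 1% charcoal/dextran FBS; titration, 16 h, 37 C; CCF4 loading 2 h RT; fluorescence 460/530 nm. Normalized to rosiglitazone 2 uM = 100%, DMSO = 0%.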

For assay [8] the target is unchanged. In words: qHTS assay for small molecule antagonists of peroxisome proliferator-activated receptor gamma signaling (AID 588537; active = well fitted inhibition curve with a large enough effect in the signal ratio, with a control signal flat, not every such curve was filed as active; the % refers to the signal ratio;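 also: reporter cells co-stimulated with 50 nM rosiglitazone agonist during compound treatment; % of control where 0% means no effect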). In short, it runs like this: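 We seeded GeneBLAzer HEK293 reporter cells at 3000 per well, allowed 6-6.5 h attachment at 37 C, then co-treated with test compound titrations and 50 nM rosiglitazone overnight (16 h). Inhibition was quantified from 460/530 nm emission ratios.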

Assay [9] addresses Vitamin D3 receptor (Homo sapiens) (UniProt P11473). In words: qHTS assay for small molecule antagonists of vitamin D receptor signaling (AID 588541; calls by dose curve;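 also: receptor activated by calcitriol during compound treatment; series mostly up to about 77 µM; % is scaled to controls: 0 for no effect and ±100 for the full control effect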). In short, it runs like this:
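VDR-UAS-bla HEK293T cells (2000/well, 2% charcoal-stripped FBS) were treated with titrated compounds plus 1-alpha,25-dihydroxyvitamin D3 (50 nM or 3 nM final) for 16 h at 37 C. CCF4 beta-lactamase fluorescence was read; Hill fits gave IC50.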

Assay [10] has the same target. Briefly: qHTS assay for small molecule agonists of vitamin D receptor signaling (AID 588543; calls by dose curve;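 also: 0% = DMSO basal and 100% = reference agonist control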). In short, it runs like this: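 VDR-UAS-bla HEK293T cells, 2000/well, 2% charcoal-stripped FBS; compound titration 16 h at 37 C; CCF4 beta-lactamase ratio read. Normalized to 50 nM 1-alpha,25-dihydroxyvitamin D3 (100%) and DMSO; Hill fit gives EC50, efficacy.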
A short description of assay [11]: qHTS assay for small molecule agonists of retinoid X receptor alpha signaling (AID 588544; calls by dose curve;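 as to activation: 0% = DMSO basal wells and 100% = reference agonist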). To be noted: HEK293T RXRa-UAS-bla, beta-lactamase reporter, 18 h; 530 nm emission.
The target of assay [12] is Retinoic acid receptor RXR-alpha (Homo sapiens) (UniProt P19793). The description is as above.
Assay [13] addresses Thyroid hormone receptor beta (Homo sapiens) (UniProt P10828). Briefly: qHTS assay for small molecule agonists of thyroid hormone receptor beta signaling (AID 588545; calls by dose curve;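 also: 0% = DMSO only and 100% = 10 nM T3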). In short, it runs like this:
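Compounds were tested as agonists in TR-UAS-bla-GripTite HEK 293 cells. After 18 hrs at 37 C, CCF4 substrate was added and fluorescence read after 2 hrs at room temperature.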

Assay [14] can be described thus: qHTS assay for small molecule antagonists of retinoid X receptor alpha signaling (AID 588546).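 Also: cells stimulated with 9-cis-retinoic acid as agonist; % is scaled to controls: 0 for no effect and ±100 for the full control effect.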 To be noted: HEK293T RXRa-UAS-bla, beta-lactamase ratio, antagonist mode; measured here: W530 green channel, cytotoxicity proxy. In short, it runs like this: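 Beta-lactamase reporter inhibition, read as CCF4 fluorescence ratio (ex 405, em 460/530 nm) after 2 h at RT. HEK293T UAS-bla cells, 2500/well, were stimulated with 9-cis-RA at 500 or 100 nM final alongside test compound for 18 h at 37 C.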

Assay [15] has as its target Androgen receptor (Homo sapiens) (UniProt P10275). In words: qHTS assay for small molecule agonists of androgen receptor signaling (AID 588515; active = well fitted curve in the direction sought with a large enough effect in the signal ratio, with a control signal flat; the % refers to the signal ratio; also: % is scaled to controls: 0 for no effect and ±100 for the full control effect). The following applies: AR-UAS-bla HEK293, beta-lactamase ratio, agonist 16 h; activation: stronger effect = higher value. In short, it runs like this: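 EC50 and efficacy came from Hill fits of titrations (up to 92 uM) normalized to 30 nM R1881 as 100% and DMSO as 0%. Compound exposure was 16 h at 37 C on AR-UAS-bla HEK293 cells, with a 405/460/530 nm CCF4 fluorescence read.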

The target is the same in assay [16]. In words: qHTS assay for small molecule antagonists of androgen receptor signaling (AID 588516; active = well fitted curve in the direction sought with a large enough effect in the signal ratio, with a control signal flat, not every such curve was filed as active; the % refers to the signal ratio; also: % is scaled to controls: 0 for no effect and ±100 for the full control effect). In short, it runs like this: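 AR-UAS-bla GripTite HEK 293 cells (2000/well) treated with compound titrations plus 10 nM R1881 for 16 h at 37C. Beta-lactamase read by CCF4 FRET (460/530 nm); IC50 from Hill fits, normalized to R1881 and DMSO control wells.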
In assay [17] the target is Glucocorticoid receptor (Homo sapiens) (UniProt P04150). Briefly: qHTS assay for small molecule agonists of glucocorticoid receptor signaling (AID 588532; active = well fitted curve in the direction sought with a large enough effect in the signal ratio, with a control signal flat; the % refers to the signal ratio;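 also: 100% = dexamethasone at 0.1 µM and 0% = DMSO only wells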). To be noted: HeLa MMTV-bla, beta-lactamase ratio, agonist, 18 h; stronger effect = higher value; percent of dexamethasone control, DMSO zero. The essentials: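 Stimulation of a glucocorticoid response element-driven beta-lactamase gene was measured in HeLa cells. Responses were scaled between DMSO basal and 0.1 uM dexamethasone, then fitted for half-maximal stimulation.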

Assay [18] has the same target. In words: qHTS assay for small molecule antagonists of glucocorticoid receptor signaling (AID 588533; active = well fitted inhibition curve with a large enough effect in the signal ratio, with a control signal flat, not every such curve was filed as active; the % refers to the signal ratio). In short, it runs like this:
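Antagonist-mode qHTS: compound titrations added to GRE-bla HeLa cells, then dexamethasone 2 nM final; 18 h, 37 C. CCF4 FRET fluorescence normalized to dexamethasone and DMSO; IC50 from Hill fit.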

For assay [19], the target named is DNA dC->dU-editing enzyme APOBEC-3G (Homo sapiens) (UniProt Q9HC16). Briefly: qHTS for inhibitors of Vif-A3G interactions: Validation (AID 588379). Also: 0% is about no effect. The essentials: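 HeLa cells stably expressing Vif and A3G-eYFP, 700 cells/well, incubated overnight at 37 deg C, then exposed to compound overnight at 37 deg C. Inhibition of Vif-mediated degradation read as increased yellow fluorescence (Ex 488/Em 500-530) by laser-scanning cytometry.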
DNA dC->dU-editing enzyme APOBEC-3G (Homo sapiens), sequence (Q9HC16 whole entry, looked up): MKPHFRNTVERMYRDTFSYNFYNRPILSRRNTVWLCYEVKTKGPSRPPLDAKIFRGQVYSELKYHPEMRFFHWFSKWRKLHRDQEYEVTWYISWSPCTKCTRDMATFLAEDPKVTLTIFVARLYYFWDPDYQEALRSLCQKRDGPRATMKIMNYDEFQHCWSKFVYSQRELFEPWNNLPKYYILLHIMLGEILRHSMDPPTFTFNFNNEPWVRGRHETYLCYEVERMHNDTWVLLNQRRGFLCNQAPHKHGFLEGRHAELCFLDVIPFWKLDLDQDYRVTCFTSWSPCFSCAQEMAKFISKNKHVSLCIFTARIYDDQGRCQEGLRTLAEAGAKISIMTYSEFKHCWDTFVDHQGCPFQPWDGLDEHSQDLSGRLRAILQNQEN

Estrogen receptor (Homo sapiens), sequence (P03372 whole entry, looked up): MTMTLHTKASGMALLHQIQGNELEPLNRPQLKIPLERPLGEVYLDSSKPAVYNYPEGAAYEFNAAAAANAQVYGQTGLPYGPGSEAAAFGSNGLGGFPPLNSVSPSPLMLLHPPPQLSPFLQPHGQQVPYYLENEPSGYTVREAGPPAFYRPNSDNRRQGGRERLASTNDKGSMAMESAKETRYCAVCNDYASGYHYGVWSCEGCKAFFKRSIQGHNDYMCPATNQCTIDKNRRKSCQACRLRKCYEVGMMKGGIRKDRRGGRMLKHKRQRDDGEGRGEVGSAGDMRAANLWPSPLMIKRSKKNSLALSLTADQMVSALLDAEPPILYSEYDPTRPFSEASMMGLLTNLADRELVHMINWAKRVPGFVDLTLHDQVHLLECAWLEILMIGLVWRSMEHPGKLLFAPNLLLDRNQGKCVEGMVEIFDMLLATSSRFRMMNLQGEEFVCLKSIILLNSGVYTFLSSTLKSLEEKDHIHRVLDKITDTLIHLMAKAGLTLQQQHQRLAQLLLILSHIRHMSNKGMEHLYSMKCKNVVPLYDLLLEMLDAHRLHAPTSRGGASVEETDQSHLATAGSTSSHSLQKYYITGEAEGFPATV
Retinoic acid receptor RXR-alpha (Homo sapiens), sequence (P19793 whole entry, looked up): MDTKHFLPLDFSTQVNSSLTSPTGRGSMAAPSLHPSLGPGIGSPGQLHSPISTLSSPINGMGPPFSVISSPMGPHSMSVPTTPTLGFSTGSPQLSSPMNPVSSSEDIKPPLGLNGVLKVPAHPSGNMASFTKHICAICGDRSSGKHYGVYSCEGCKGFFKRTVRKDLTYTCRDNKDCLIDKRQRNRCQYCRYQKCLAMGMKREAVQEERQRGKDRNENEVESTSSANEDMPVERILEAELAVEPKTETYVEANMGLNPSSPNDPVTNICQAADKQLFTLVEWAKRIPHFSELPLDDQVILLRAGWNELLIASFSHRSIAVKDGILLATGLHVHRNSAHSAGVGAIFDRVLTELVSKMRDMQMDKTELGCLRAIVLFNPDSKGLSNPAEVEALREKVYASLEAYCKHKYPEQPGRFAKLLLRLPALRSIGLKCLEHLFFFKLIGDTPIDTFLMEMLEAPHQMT
Thyroid hormone receptor beta (Homo sapiens), sequence (P10828 whole entry, looked up): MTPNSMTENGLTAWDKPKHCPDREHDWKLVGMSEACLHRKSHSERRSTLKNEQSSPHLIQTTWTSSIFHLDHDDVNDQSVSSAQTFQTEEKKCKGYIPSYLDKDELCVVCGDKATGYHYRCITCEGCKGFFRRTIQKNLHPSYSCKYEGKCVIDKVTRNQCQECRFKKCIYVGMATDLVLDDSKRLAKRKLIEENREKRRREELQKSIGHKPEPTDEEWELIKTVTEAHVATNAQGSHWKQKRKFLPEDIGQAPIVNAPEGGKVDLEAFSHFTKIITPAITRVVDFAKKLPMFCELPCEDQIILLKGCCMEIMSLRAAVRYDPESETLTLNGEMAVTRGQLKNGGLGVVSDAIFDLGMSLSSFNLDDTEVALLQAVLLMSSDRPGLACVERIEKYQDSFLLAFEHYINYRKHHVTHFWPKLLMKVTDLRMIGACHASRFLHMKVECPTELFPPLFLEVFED
Peroxisome proliferator-activated receptor delta (Homo sapiens), sequence (Q03181 whole entry, looked up): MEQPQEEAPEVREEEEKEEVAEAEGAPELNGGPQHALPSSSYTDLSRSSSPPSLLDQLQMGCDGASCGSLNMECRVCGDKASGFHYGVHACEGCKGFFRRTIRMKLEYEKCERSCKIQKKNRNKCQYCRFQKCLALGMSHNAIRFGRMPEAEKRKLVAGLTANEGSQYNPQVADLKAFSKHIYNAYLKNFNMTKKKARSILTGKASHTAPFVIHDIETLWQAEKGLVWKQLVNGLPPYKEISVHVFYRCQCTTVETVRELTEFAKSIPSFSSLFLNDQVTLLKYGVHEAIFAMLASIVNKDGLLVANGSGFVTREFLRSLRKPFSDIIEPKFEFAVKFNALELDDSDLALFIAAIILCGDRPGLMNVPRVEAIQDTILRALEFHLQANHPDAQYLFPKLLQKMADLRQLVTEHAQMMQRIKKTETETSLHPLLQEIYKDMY
Vitamin D3 receptor (Homo sapiens), sequence (P11473 whole entry, looked up): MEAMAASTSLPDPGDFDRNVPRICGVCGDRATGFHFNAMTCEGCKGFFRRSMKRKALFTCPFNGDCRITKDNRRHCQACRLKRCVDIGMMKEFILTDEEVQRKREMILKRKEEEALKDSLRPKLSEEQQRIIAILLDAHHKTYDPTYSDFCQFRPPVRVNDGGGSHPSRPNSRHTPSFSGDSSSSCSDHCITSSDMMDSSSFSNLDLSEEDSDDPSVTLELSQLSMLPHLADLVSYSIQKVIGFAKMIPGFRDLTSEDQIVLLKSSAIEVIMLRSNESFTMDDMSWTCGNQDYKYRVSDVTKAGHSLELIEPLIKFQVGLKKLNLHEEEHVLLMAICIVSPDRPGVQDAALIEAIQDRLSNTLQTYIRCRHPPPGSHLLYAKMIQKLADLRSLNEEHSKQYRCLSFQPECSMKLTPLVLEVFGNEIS
Ubiquitin carboxyl-terminal hydrolase 1 (Homo sapiens), sequence (O94782 whole entry, looked up): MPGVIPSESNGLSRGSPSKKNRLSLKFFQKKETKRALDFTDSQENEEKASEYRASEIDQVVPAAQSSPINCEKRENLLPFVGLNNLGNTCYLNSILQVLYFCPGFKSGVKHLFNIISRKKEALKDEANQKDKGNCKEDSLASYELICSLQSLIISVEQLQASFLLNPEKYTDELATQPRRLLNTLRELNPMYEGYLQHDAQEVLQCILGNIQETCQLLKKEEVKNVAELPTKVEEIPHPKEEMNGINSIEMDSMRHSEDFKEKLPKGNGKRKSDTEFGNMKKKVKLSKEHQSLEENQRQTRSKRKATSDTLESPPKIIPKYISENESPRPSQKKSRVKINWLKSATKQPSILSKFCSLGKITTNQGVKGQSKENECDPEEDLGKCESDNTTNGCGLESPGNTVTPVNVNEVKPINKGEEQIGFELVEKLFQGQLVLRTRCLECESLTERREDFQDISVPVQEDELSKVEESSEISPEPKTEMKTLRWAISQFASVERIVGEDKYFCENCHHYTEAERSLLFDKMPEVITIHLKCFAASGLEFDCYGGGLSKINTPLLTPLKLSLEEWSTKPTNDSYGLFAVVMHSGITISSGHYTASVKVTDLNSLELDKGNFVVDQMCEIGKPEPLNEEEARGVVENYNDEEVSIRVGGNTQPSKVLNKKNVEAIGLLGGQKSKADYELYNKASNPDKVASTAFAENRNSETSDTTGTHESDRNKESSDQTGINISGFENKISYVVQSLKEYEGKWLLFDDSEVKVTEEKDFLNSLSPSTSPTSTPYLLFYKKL
Glucocorticoid receptor (Homo sapiens), sequence (P04150 whole entry, looked up): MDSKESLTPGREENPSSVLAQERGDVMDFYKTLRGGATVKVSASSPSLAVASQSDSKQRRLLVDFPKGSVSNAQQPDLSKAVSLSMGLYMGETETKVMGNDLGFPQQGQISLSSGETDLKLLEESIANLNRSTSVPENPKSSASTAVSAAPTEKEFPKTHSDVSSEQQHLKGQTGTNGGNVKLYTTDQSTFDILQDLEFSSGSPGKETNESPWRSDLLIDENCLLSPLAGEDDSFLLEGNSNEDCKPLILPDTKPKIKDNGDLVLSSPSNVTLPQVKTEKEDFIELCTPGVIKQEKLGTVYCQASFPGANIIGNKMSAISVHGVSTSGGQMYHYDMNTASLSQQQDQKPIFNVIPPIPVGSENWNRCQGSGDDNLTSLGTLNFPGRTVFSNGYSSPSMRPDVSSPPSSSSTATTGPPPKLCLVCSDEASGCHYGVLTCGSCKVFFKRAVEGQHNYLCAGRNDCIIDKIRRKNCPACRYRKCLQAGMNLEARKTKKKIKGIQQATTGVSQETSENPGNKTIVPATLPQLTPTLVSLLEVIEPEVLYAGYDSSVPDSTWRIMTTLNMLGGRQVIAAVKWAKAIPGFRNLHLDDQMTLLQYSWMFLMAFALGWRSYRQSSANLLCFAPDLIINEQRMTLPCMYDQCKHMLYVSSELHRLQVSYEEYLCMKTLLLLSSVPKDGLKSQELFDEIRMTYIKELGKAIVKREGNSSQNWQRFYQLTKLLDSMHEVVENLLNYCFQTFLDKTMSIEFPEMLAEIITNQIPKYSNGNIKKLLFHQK
Peroxisome proliferator-activated receptor gamma (Homo sapiens), sequence (P37231 whole entry, looked up): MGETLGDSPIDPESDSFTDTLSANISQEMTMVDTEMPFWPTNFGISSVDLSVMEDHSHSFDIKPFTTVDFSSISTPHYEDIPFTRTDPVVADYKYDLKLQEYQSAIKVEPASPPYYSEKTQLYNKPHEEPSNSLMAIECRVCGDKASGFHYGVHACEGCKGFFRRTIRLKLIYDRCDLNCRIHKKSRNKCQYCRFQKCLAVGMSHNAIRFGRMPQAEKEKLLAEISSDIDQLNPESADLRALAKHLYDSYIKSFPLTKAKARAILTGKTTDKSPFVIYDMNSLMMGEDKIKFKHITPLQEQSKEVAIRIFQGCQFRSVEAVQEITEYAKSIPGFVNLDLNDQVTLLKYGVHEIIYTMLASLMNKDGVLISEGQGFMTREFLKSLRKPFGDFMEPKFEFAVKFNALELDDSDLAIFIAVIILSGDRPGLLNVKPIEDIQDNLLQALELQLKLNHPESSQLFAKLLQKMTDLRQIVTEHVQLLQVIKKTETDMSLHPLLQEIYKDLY

Consider `NS(=O)(=O)c1cc2c(cc1Cl)NC=NS2(=O)=O`, for which the Potency entry in [1], in assay [2] and in assay [3] was “inactive” each time. In addition, the outcome in assay [4], in [6], in [7], in [8], in [9] and in assay [10] was inactive. For the same molecule, the call in [12] and in [13] was inactive. Further, the max response in assay [5] is -29%; in assay [11] it was -7.55%; in [14], -2.78%.

In the case of `Nc1nc2c(ncn2COCCO)c(=O)[nH]1`, the Potency entry in assay [2] was “inactive”.

With `N[C@@H]1CONC1=O`, the Potency entry in assay [2] was “inactive”.

In the case of `CC(C)NCC(O)COc1ccc(COCCOC(C)C)cc1` (stereo not drawn), in assay [2], the Potency result was “inactive”.

For `Cc1cccc(-c2[nH]c(C(C)(C)C)nc2-c2ccc3nccnc3c2)n1`, the Potency result in assay [2] was “inactive”.

Regarding `O=NN(CCCl)C(=O)NCCCl`, the Potency entry in [1], in assay [2] and in [18] was “inactive” each time. Further, the call in [4], in assay [16], in assay [6], in assay [7] and in assay [12] was inactive. In addition, the activation in assay [15] is 15.8% (inactive); in assay [17], 14.4% (inactive). Besides, the max response in assay [5] was 85.8%; in [11], -5%; in assay [14], -3.42%.

Turning to `Cc1cc2c(C(C)C)c(O)c(O)c(C=O)c2c(O)c1-c1c(C)cc2c(C(C)C)c(O)c(O)c(C=O)c2c1O`, the call in [19] was inactive.

`O=C1CCC(N2C(=O)c3ccccc3C2=O)C(=O)N1` (stereo not drawn): the Potency result in assay [2] and in assay [18] was “inactive” each time. The activation in assay [17] was -2.05% (inactive). Besides, the max response in assay [5] is 27.4%; in [11], -12.6%; in [14] it was -1.95%. The molecule was called inactive in [6], in [7], in [8] and in assay [12].

Consider `Cn1cnc([N+](=O)[O-])c1Sc1ncnc2nc[nH]c12`, for which the Potency result in assay [2], in assay [3] and in assay [18] was “inactive” in each case. Further, the molecule was called inactive in assay [4], in [7], in assay [8] and in assay [13]. The activation in assay [17] is -7.04% (inactive) and 6.25% (inactive). In addition, the max response in assay [14] is 2.45% and -8.82%.

Take `NC(N)=NC(=O)c1nc(Cl)c(N)nc1N`: the Potency entry in assay [2] is “inactive”. In addition, the molecule was classed as inactive in assay [19], in assay [4], in [7], in assay [9], in [10] and in [12]. Moreover, the result in assay [13] was inactive. In assay [17], the activation was 0.0438% (inactive). Further, the max response in [11] is -3.06%; in [14], -9.32%.

With `CCN(c1ccccc1)c1cc(NC)[n+](C)c(C)n1`, the result in assay [19] was inactive.
